# Results taken from the supplement of paper PMC12669032.
# A number with no mark means an inactive call.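 How the source made its calls: active = AUC reduced over 20% with Padj below 0.05 in at least 2 of 3 replicates; inactive = otherwise.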
# Columns and labels:
# Assay in all cases: growth AUC relative to DMSO control (median of replicates) (fraction); higher = more growth (less inhibition), active = hit call of the paper
# Settings in all cases: 20 µM; 24 h
# [1] = test system: Akkermansia muciniphila
# Procedure, shortened: (§1)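 Gut bacterial monocultures were grown anaerobically at 37 °C in mGAM from a starting OD600 of 0.05 with 20 µM compound (1% DMSO), in round-bottom 96-well plates under pierced gas-permeable seals, and OD600 was read hourly for 24 h. With the minimum OD set to 0, area under the growth curve was normalised to the plate median of solvent-only wells, or to row and column medians on the industrial chemical plate. Each value is the median of three biological replicates grown on separate days.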
# [2] = test system: Bacteroides caccae
# Procedure, shortened: as §1
# [3] = test system: Bacteroides clarus
# Procedure, shortened: as §1
# [4] = test system: Bacteroides dorei
# Procedure, shortened: as §1
# [5] = test system: Bacteroides stercoris
# Procedure, shortened: as §1
# [6] = test system: Bacteroides thetaiotaomicron
# Procedure, shortened: as §1
# [7] = test system: Bacteroides uniformis
# Procedure, shortened: as §1
# [8] = test system: Bifidobacterium longum subsp. longum
# Procedure, shortened: as §1
# [9] = test system: Clostridium difficile
# Procedure, shortened: as §1
# [10] = test system: Collinsella aerofaciens
# Procedure, shortened: as §1
Compound,growth AUC [1],growth AUC [2],growth AUC [3],growth AUC [4],growth AUC [5],growth AUC [6],growth AUC [7],growth AUC [8],growth AUC [9],growth AUC [10]
O=S(=O)(Oc1ccc(Cl)cc1Cl)c1ccccc1,0.953,0.956,1,0.939,0.967,1.01,0.996,1.1,1.01,0.98
COC(=O)c1ccccc1S(=O)(=O)NC(=O)Nc1nc(OC(F)F)cc(OC(F)F)n1,0.91,1,0.971,0.997,0.988,0.965,1.02,1.03,0.993,0.992
Cn1cc(C(=O)Nc2ccc(F)cc2-c2ccc(Cl)c(Cl)c2)c(C(F)F)n1,0.929,0.901,0.849,0.949,0.826,0.872,0.911,0.991,0.983,0.991
CCc1cccc(CC)c1N(COC)C(=O)C(=O)O,0.957,1.03,0.971,1.01,1.03,1.03,1.02,0.989,1.02,1.03
CC(C)([CH2][Sn]([CH2]C(C)(C)c1ccccc1)([CH2]C(C)(C)c1ccccc1)[O][Sn]([CH2]C(C)(C)c1ccccc1)([CH2]C(C)(C)c1ccccc1)[CH2]C(C)(C)c1ccccc1)c1ccccc1,1.07,0.969,1.01,0.989,0.969,1.02,0.993,1.02,0.956,1.01
CCCN(CCOc1c(Cl)cc(Cl)cc1Cl)C(N)=O,0.911,0.899,0.959,0.935,0.98,0.961,0.894,0.971,0.987,0.993
Cc1nn(C)c(OCC(=O)c2ccccc2)c1C(=O)c1ccc(Cl)cc1Cl,1.04,0.955,0.978,0.987,1.17,0.933,0.852,0.992,0.947,1.01
Cc1cccc(C)c1N(CC(=O)O)C(=O)CS(=O)(=O)[O-].[Na+],0.891,1.01,0.939,0.998,0.888,1.01,1,0.938,1.05,0.973
Cc1cccc(C)c1N(CCSCC(O)C(=O)[O-])C(=O)CO.[Na+] (stereo not given),1.15,0.993,1.02,0.907,1.01,0.98,1.01,1.05,0.992,0.913
COC1CCC2(CC1)NC(=O)C(O)(c1cc(C)ccc1C)C2=O (stereo not given),1,0.984,1.02,1.03,1.15,1.01,1.02,1.05,1.02,0.981
Nc1cc(Cl)nc(C(=O)O)c1Cl,1.11,1.01,1.04,0.971,1.15,1.03,1.02,1.06,0.952,0.997
CCOCCOC(=O)C(C)Oc1ccc(Oc2ncc(C(F)(F)F)cc2Cl)cc1 (stereo not given),1.02,0.955,0.968,0.948,0.903,0.998,0.903,1.01,1.01,1.03
Cc1cc(CC(C)CC(C)(C)C)n(O)c(=O)c1.NCCO (stereo not given),1.22,0.993,0.982,0.99,0.932,0.999,1,0.991,0.977,0.933
O=C(O)Cc1c[nH]c2ccccc12,0.904,0.973,0.976,1.03,1.02,0.98,1.01,1.01,1,0.984
CCOCN(C(=O)C(=O)O)c1c(C)cccc1CC,0.978,1.01,0.989,1.02,1.02,1.01,1.01,1.01,0.986,1.02
COc1cccc(N(C)C(=S)Oc2cccc(C(C)(C)C)c2)n1,0.871,0.93,0.921,1.06,0.839,1.01,1.01,0.895,1.09,0.97
Oc1ccc2ccccc2c1N=Nc1ccccc1,1,0.973,1.01,0.977,0.972,1,1,0.942,0.991,0.917
COC(=O)C(C)Oc1cc(Cl)c(Cl)cc1Cl (stereo not given),0.978,0.982,1,1.04,1.22,0.982,0.978,1.03,1.03,0.982
O=C(O)CCCc1c[nH]c2ccccc12,1.13,1.01,1.01,0.776,0.994,0.971,0.979,1.01,1.01,0.954
CCOC(=O)C(C)N(C(=O)c1ccccc1)c1ccc(Cl)c(Cl)c1 (stereo not given),1.07,0.975,0.948,0.963,1.13,0.922,0.89,0.945,1.01,1.02
Clc1ccc(CSc2ccc(Cl)cc2)cc1,0.977,1.02,0.99,0.956,0.969,1.03,0.998,1.02,1.04,0.984
CCOC(=O)[C@@H](C)Oc1ccc(Oc2cnc3cc(Cl)ccc3n2)cc1,0.987,0.9,0.965,0.967,0.996,0.998,0.947,1.01,1.01,1.01
CCc1cccc(C)c1N(C(=O)CS(=O)(=O)[O-])C(C)COC.[Na+] (stereo not given),1.08,0.952,0.987,0.91,0.951,0.727 (active),0.993,0.954,0.991,0.923
CCc1nc2ncnn2c(N)c1CCCC(=O)O.Cl,1.12,0.907,1.03,1,1.14,0.985,1.02,1.01,1.04,1
CCc1nc2ncnn2c(N)c1CCCCCC(=O)O.Cl,1.06,1.03,1.07,1.03,1.14,0.988,1.02,0.963,1.01,0.996
CC1CN(C2CCCCCCCCCCC2)CC(C)O1 (mixture of isomers),0.892,1.01,0.967,1.06,0.84,0.985,1.08,0.985,0.961,0.915
c1ccc(Nc2ccccc2)cc1,0.883,1.01,0.94,1.03,0.951,1,0.981,0.953,0.999,1.01
CC(C)COC(=O)COc1cc(Cl)c(Cl)cc1Cl,0.952,0.864,0.993,0.971,1.15,0.978,1.01,1.03,1,0.91
CCCCOC(=O)C(C)Oc1ccc(Oc2ccc(C(F)(F)F)cn2)cc1 (stereo not given),1.13,1.01,0.977,0.951,1.08,0.959,0.891,0.681 (active),1.01,0.963
